Each structure is given as a SMILES string. Structures can show the parent of a compound that is named as a salt. Among all 2,100 compounds or so, about 180 (8.6%) showed an effect of 50% or more. Shown is part of a subset that was picked to be rich in strong results.

The test system of the assay is MOLM1 and UCSD/AML1 (averaged). The assay is described as follows: cell viability relative to DMSO control (POC); higher = less growth inhibition. To be noted: 1 µM; 72 h. Here is the method:
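Primary viability screen in the 3q26 EVI1-high AML cell lines MOLM1 and UCSD/AML1 (1.5e3 cells/well, 384-well), compounds at 1 uM for 72 h. ATP CellTiter-Glo read-out given as percent of viable cells over DMSO control (POC), averaged over duplicates. DMSO was the negative control and 5 uM etoposide the positive control. This mapping covers the MicroSource Spectrum and Selleck anticancer libraries (drug names).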
As for `OCC(O)C(O)C(O)C(O)C(O)CO` (centres undefined), the cell viability amounted to 102%.
As for `COc1ccc2c(c1)OC/C(=C/c1ccc(OC)c(OC)c1)C2=O`, the cell viability worked out at 108%.
For `COc1ccc2c(c1)OC/C(=C\c1ccc(OC)c(O)c1)C2=O`, the cell viability came out at 18.3%.
For `COc1ccc2c(c1)OCC(Cc1ccc(OC)c(OC)c1)C2=O` (centres undefined), the cell viability stood at 112%.
On to `COC(=O)[C@@H]1OC(=O)C2OC23[C@@]1(C)CCC1[C@]2(C)C(C[C@H](O)[C@]13C)C(C)(C)[C@H](OC(C)=O)C[C@@H]2OC(C)=O` (stereo partly drawn) [7beta-HYDROXY-7-DESACETOXYKHIVORINIC ACID, METHYL ESTER], for which the cell viability came to 111%.
Turning to `COC(=O)C[C@H]1C(C)(C)C2(O)OC34CC2C(=O)[C@]1(C)C3CC[C@]1(C)C4=CC(=O)O[C@H]1c1ccoc1` (stereo partly drawn) [8beta-HYDROXYCARAPIN, 3,8-HEMIACETAL], the cell viability is 89%.
For `CC(C)CC(NC(=O)OCC1c2ccccc2-c2ccccc21)C(=O)O` (stereo in doubt), the cell viability came to 105%.
Then `COc1cccc2c1C(=O)c1c(O)c3c(c(O)c1C2=O)C[C@@](O)(C(=O)CO)C[C@@H]3O[C@H]1C[C@H](N)[C@H](O)[C@H](C)O1` [Doxorubicin (Adriamycin)], with 1.61%.
On to `COc1cccc2c1C(=O)c1c(O)c3c(c(O)c1C2=O)C[C@@](O)(C(=O)CO)C[C@@H]3O[C@H]1C[C@H](N)[C@H](O)[C@H](C)O1`, for which the cell viability was found to be 1.67%.
Take `COc1cccc2c1C(=O)c1c(O)c3c(c(O)c1C2=O)C[C@@](O)(C(=O)CO)C[C@@H]3O[C@H]1C[C@H](N)[C@@H](O)[C@H](C)O1`: the cell viability was found to be 5.86%.
As to `COc1cccc2c1C(=O)c1c(O)c3c(c(O)c1C2=O)C[C@@](O)(C(C)=O)C[C@@H]3O[C@H]1C[C@H](N)[C@H](O)[C@H](C)O1` [Daunorubicin HCl (Daunomycin HCl)], the cell viability worked out at 1.38%.
With `CC(=O)[C@]1(O)Cc2c(O)c3c(c(O)c2[C@@H](O[C@H]2C[C@H](N)[C@H](O)[C@H](C)O2)C1)C(=O)c1ccccc1C3=O` [Idarubicin HCl], the cell viability was 1.49%.
`COc1cccc2c1C(=O)c1c(O)c3c(c(O)c1C2=O)C[C@@](O)(C(=O)CO)C[C@@H]3O[C@H]1C[C@H](N)[C@@H](O)[C@H](C)O1` [Epirubicin Hydrochloride]: the cell viability was 1.66%.
For the compound `COc1cccc2c1C(=O)c1c(O)c3c(c(O)c1C2=O)C[C@@](O)(C(C)=O)C[C@@H]3O[C@H]1C[C@H](N)[C@H](O)[C@H](C)O1`, the cell viability was found to be 1.85%.
`CCCCCCCCCCCC[C@@H](C(=O)O)[C@H](C)C(=O)O`: the cell viability is 96%.
With `Cc1cc(O)cc(=O)o1` the figure was 112%; with `O=C1C=C(O)C(=O)c2ccccc21`, 92.9%.
Regarding `CC(=O)OCC(=O)[C@@]1(O)CC[C@H]2[C@@H]3C[C@H](C)C4=CC(=O)C=C[C@]4(C)[C@H]3[C@@H](O)C[C@@]21C` [6alpha-METHYLPREDNISOLONE ACETATE], the cell viability was 65%.
As for `CC(=O)O[C@]1(C)CC[C@@]23C[C@H]1C(C)(C)[C@@H]2CC[C@H]3C`, the cell viability was determined as 107%.
Consider `C[C@H]1CC[C@@H](C(C)(C)O)CC2=C1CC[C@@H]2C`, for which the cell viability came out at 94.4%.
As for `Oc1ccc2c(c1)OC[C@]1(O)Cc3cc(O)c(O)cc3[C@H]21`, the cell viability amounted to 105%.
With `COc1cc2ccc(=O)oc2cc1O` the figure was 94.7%; with `CC1/C(=N/O)C[C@@H]2C[C@H]1C2(C)C` (some centres undefined), 102%; with `C[n+]1ccccc1C=NO`, 99.8%.
Turning to `COc1ccc(C2CC(=O)c3ccc(OC)cc3O2)cc1` (centres undefined), the cell viability came out at 109%.
With `N#Cc1c(O)c2c(-c3ccc(-c4ccccc4O)cc3)csc2[nH]c1=O`, the cell viability stood at 97.3%.
Turning to `COC(=O)[C@H]1[C@H]2C[C@H]3c4[nH]c5cc(OC)ccc5c4CCN3C[C@H]2C[C@@H](OC(=O)c2cc(OC)c(OC)c(OC)c2)[C@@H]1OC`, the cell viability came out at 111%.
In the case of `COC1=C[C@@H](C)[C@@H]2C[C@H]3OC(=O)C[C@H]4C(C)=C(OC)C(=O)[C@H]([C@@]2(C)C1=O)[C@@]34C`, the cell viability came to 93.7%.
Turning to `CC(C)CC(=O)Nc1n[nH]c2c1CN(C(=O)C1CCN(C)CC1)C2(C)C`, the cell viability came to 49.4%.
In the case of `O=c1[nH]cnc2nc[nH]c12`, the cell viability stood at 102%.
In the case of `CC1(C)CC[C@]2(C)CC[C@]3(C)C(=CC[C@@H]4[C@@]5(C)CC[C@H](O)C(C)(C)[C@@H]5CC[C@]43C)[C@@H]2C1` [beta-AMYRIN], the cell viability was 91.8%.
With `CC1(C)CNc2cc(NC(=O)c3cccnc3NCc3ccncc3)ccc21` [Motesanib Diphosphate] the figure was 86.1%; with `CCCCC(CC)CN=C(N)N=C(N)NCCCCCCNC(N)=NC(N)=NCC(CC)CCCC` (centres undefined), 7.07%.
Regarding `O=C(O)[C@]1(O)C[C@@H](O)[C@@H](O)[C@H](O)C1`, the cell viability is 97.5%.
Then `C[C@@H]1CN(CC(=O)Nc2ccc3c(c2)Cc2cccc(-c4cc(=O)cc(N5CCOCC5)o4)c2S3)C[C@H](C)O1`, with 88.5%; and `CCCCCC(=O)Cc1cc(O)cc(O)c1C(=O)Oc1cc(CC(=O)CCCCC)c(C(=O)O)c(OC)c1`, with 87.8%; and `COc1c(-c2coc3cc4c(cc3c2=O)CC(O)C(C)(C)O4)ccc2c1C=CC(C)(C)O2` (centres undefined), with 82.2%.
On to `COc1ccc(CC(=O)c2ccc(O)cc2O)cc1`, for which the cell viability was 107%.
Then `O.O.O.O.O.O.O.O.O.O.O.O.O.O.O.O.O=S(=O)([O][Al])OC[C@H]1O[C@@](COS(=O)(=O)[O][Al])(O[C@H]2O[C@H](COS(=O)(=O)[O][Al])[C@@H](OS(=O)(=O)[O][Al])[C@H](OS(=O)(=O)[O][Al])[C@H]2OS(=O)(=O)[O][Al])[C@@H](OS(=O)(=O)[O][Al])[C@@H]1OS(=O)(=O)[O][Al]`, with 101%.

Broadly, the cell viability is a read-out of living cells in per cent, often relative to untreated cells.

Source of the values: the supplement of paper PMC11150407.
